Compound activity deposited in PubChem by National Center for Advancing Translational Sciences (NCATS).
Many of the other results were omitted from the sample, so hits are more common in it than they were.
JMJD2E inh: qHTS Assay for Inhibitors of Human Jumonji Domain Containing 2E (JMJD2E). AID 2147, 2009. JMJD2E catalytic domain, FDH-coupled NADH fluorescence (FDH is formaldehyde dehydrogenase). actives 1.6% (n = 230,000). Lysine-specific demethylase 4E (Homo sapiens), B2RXH2. Potency, µM (highest dose often 57.1 µM), inactives show at the highest dose activity change, negative = inhibition, usual class: inhibitors; active = well fitted inhibition curve with a large enough effect, not every such curve was filed as active; inconclusive = small, poorly fitted or top-dose-only effect, or another doubt; inactive = no such curve, though single readings can be large or run the other way;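 note: 0% = wells with enzyme and -100% = buffer wells without enzyme; nearly all actives have a fitted effect of over 50% in size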
L3MBTL1 inh-1: qHTS Assay for the Inhibitors of L3MBTL1 | Lethal(3)malignant brain tumor-like protein 1 (Homo sapiens), Q9Y468 | AlphaScreen L3MBTL1–H3K9me1 peptide binding | Potency, µM (doses to about 57.1 µM), for inactives: top-dose activity, negative = inhibition, usual class: inhibitors | actives 0.66% (n = 230,000) | AID 485360, 2010; note: % is set by controls: 0 for no effect and ±100 for the full control effect; nearly all actives have a fitted effect of over 60% in size
Target sequence (Q9Y468 whole entry, looked up): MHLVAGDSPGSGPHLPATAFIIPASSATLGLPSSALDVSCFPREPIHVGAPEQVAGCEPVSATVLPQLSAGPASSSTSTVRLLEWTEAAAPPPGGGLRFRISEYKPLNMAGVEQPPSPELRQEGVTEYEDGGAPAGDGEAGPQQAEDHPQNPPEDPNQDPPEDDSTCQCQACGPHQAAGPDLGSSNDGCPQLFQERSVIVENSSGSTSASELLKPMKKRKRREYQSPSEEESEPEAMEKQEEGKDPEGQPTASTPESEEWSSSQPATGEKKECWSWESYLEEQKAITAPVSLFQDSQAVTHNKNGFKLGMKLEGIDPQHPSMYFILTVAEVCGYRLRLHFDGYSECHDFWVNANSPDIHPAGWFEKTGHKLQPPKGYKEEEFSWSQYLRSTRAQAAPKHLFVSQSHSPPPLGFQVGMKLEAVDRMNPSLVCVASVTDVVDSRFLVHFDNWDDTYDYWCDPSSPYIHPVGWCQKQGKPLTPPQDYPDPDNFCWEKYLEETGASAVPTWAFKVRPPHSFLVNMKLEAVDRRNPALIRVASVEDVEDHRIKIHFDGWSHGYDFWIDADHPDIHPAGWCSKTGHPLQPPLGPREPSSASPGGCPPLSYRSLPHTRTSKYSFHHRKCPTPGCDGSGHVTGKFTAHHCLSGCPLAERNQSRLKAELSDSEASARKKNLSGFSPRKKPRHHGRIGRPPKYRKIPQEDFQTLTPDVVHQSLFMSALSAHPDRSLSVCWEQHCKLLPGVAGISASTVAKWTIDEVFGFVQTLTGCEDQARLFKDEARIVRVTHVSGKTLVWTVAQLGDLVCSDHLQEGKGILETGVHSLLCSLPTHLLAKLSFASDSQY
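AlphaScreen proximity signal between nickel-chelate acceptor and streptavidin donor beads (final 10 ug/mL) reports binding of 50 nM L3MBTL1 to 75 nM biotin-H3 K9me1 peptide; complex incubated with compounds 30 min at room temperature; cefsulodin titration as control.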
RECQ1 inh: qHTS Assay for Inhibitors of RecQ-Like Dna Helicase 1 (RECQ1) | AID 2549, 2010 | actives 0.54% (n = 240,000) | RECQ1 DNA unwinding, red fluorescence kinetic read | ATP-dependent DNA helicase Q1 (Homo sapiens), P46063 | Potency, µM (doses to about 57.3 µM), for inactives: at the highest dose activity, negative = inhibition, most hits filed as inhibitors;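 note: plate controls were vehicle for no effect and no enzyme for full effect; nearly all actives have a fitted effect of over 30% in size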
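50 nM RECQ1T1 preincubated 15 min with compound in Tris pH 8.0 buffer with MgCl2, DTT, Tween-20 and 2.5 ug/ml poly(dI-dC); started with 200 nM TAMRA/BHQ-2 forked duplex and 2 mM ATP. Unwinding read as fluorescence (525/598 nm), two reads 2 h apart.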
APEX1 inh: qHTS Assay for Inhibitors of the Human Apurinic/apyrimidinic Endonuclease 1 (APE1). actives 0.35% (n = 350,000). recombinant APE1, TAMRA/BHQ-2 abasic DNA cleavage fluorescence. AID 2517, 2012. Potency, µM (titrated, usually from 65.8 µM), inactives show top-dose activity change, negative = inhibition, actives largely listed as inhibitors. DNA repair nuclease/redox regulator APEX1 (Homo sapiens), P27695;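 note: plate controls were vehicle for no effect and reference inhibitor for full effect; nearly all actives have a fitted effect of over 55% in size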
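Compound pre-exposure to 0.75 nM APE1, 15 min at ambient temperature. Reaction initiated with 50 nM TAMRA/BHQ-2 THF substrate, read immediately in kinetic mode, 525 nm excitation, 598 nm emission.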
KAT2A inh: qHTS Assay for Inhibitors of GCN5L2 | Histone acetyltransferase KAT2A (Homo sapiens), Q92830 | GCN5L2 HAT assay, ThioGlo1 CoA-SH fluorescence | Potency, µM (series often up to 58.9 µM), without a hit: at the top dose activity change, negative = inhibition, actives largely listed as inhibitors | actives 0.21% (n = 390,000) | AID 504327, 2011; note: % is set by controls: 0 for no effect and ±100 for the full control effect
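Preincubate 20nM GCN5L2 with compound 15 min, RT → add 50uM ThioGlo1 + 75uM H3(1-25) + 70uM acetyl-CoA → read fluorescence 0 and 20 min. Primary qHTS; fluorescent artifacts likely.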
BLM helicase inh: qHTS Assay for Inhibitors of Bloom's syndrome helicase (BLM) | Potency, µM (highest dose often 56.1 µM), without a hit: at the highest dose activity change, negative = inhibition, most hits filed as inhibitors | actives 0.2% (n = 350,000) | recombinant BLM DNA unwinding, fluorescence dequenching;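 note: plate controls were vehicle for no effect and no enzyme for full effect; nearly all actives have a fitted effect of over 35% in size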
L3MBTL1 inh-2: qHTS Assay for the Inhibitors of L3MBTL1: Hit Validation. L3MBTL1 methyl-lysine binding inhibition, biochemical qHTS. shares compounds with L3MBTL1 inh-1. actives 91% (n = 500). Potency, µM, actives largely listed as inhibitors. AID 540279, 2011; note: nearly all actives have a fitted effect of over 70% in size
L3MBTL1 ctr: qHTS Assay for the Inhibitors of L3MBTL1: Hit Validationin AlphaScreen Counterscreen; Potency, µM (top dose mostly 57.1 µM), without a hit: top-dose activity change, negative = inhibition, hits mostly inhibitors; AlphaScreen counterscreen, signal inhibition; shares compounds with L3MBTL1 inh-1; 500 tested, under 10 active; AID 602224, 2012; note: 0% is about no effect
Numbers without * were called inactive; i = inactive; ? = inconclusive; nt = no result given; [ ] = dose if it differs, or a comment. Unless noted, calls come from the whole dose curve; as a rule, active = well fitted curve in the direction sought with a large enough effect; inconclusive = small, poorly fitted or top-dose-only effect, or another doubt; inactive = no such curve, though single readings can be large; an effect the other way counts as inactive or inconclusive. Potency is the fitted concentration of half-maximal effect.

SMILES	JMJD2E inh	L3MBTL1 inh-1	RECQ1 inh	APEX1 inh	KAT2A inh	BLM helicase inh	L3MBTL1 inh-2	L3MBTL1 ctr
COC(=O)C1CCN(C(=O)c2cc(-c3ccco3)nc3ccccc23)CC1	nt	0.79µM*	nt	?	8.9µM*	nt	5.3*	2%
Cc1ccc(-c2csc3ncn(CC#N)c(=O)c23)cc1C	nt	22µM*	nt	-73%	-12%	-28%	21*	13%
COc1ccc(NC(=S)Nc2ccc3nc(C)c(C)nc3c2)cc1	1%	2%	i	-8%	-16%	-7%	nt	nt
CCc1ccccc1NC(=O)CSc1ccsc1[N+](=O)[O-]	-3%	28µM*	-2%	9%	-16%	-22%	24*	-3%
CC1=NN(c2ccccc2)C(=O)/C1=C\c1c(C)[nH]n(-c2ccccc2)c1=O	-5%	-15%	-9%	-3%	48%	-2%	nt	nt
O=C(CCS(=O)(=O)c1ccc(Br)cc1)Nc1cc(F)ccc1F	-5%	28µM*	-18%	?	2%	-2%	27*	10%
Cc1c(C(=O)OCCOC(C)C)[nH]c2c1C(=O)CC(c1ccco1)C2 (centres undefined)	-11%	25µM*	-2%	?	-8%	-12%	24*	-2%
Cc1ccc(C2(C(F)(F)F)NC(=O)N3N=C4CCCCCN4C3=C2C#N)cc1 (centres undefined)	0%	nt	-3%	-3%	-1%	-3%	nt	nt
CC(=O)c1ccc(NC(=O)CC2Nc3cccc4cccc(c34)NC2=O)cc1 (centres undefined)	?	3.5µM*	i	-4%	-6%	?	27*	?
CCOC(=O)CSc1nc(-c2ccccn2)ncc1OC	4%	22µM*	-17%	-11%	-13%	1%	27*	34%
O=C(CSc1nnc(-c2ccc(C(F)(F)F)cn2)o1)Nc1ccccc1Cl	-9%	32µM*	6%	0%	-9%	-4%	21*	1%
Cc1ccc(S(=O)(=O)N2CCN(C(=O)N(C)C)CC2)cc1	5%	-4%	i	3%	1%	-2%	nt	nt
O=C(Nc1cccc(C(=O)N2CCOCC2)c1)c1ncn[nH]1	2%	28µM*	-17%	-2%	2%	0%	21*	?
Nc1c(C(=O)OCC(=O)Nc2cccc([N+](=O)[O-])c2)[nH]c(=O)[nH]c1=O	nt	32µM*	nt	?	-11%	nt	24*	8%
CC(C)=CCC/C(C)=C/CO/N=C1/[C@H]2O[C@@H]2[C@@H](O)[C@H]2[C@H]1CCn1c(=O)n(-c3ccccc3)c(=O)n12	nt	nt	1%[11.5 µM]	-12%[12.4 µM]	nt	-4%[12.4 µM]	nt	nt
O=C(O)c1ccc2c3c(cccc13)C(=O)N(c1ccccc1)C2=O	?	13µM*	?	?	-17%	-13%	2.7*	4%
O=C(CC1Sc2ccccc2NC1=O)Nc1cccc(C(=O)O)c1 (centres undefined)	2%	11µM*	0%	?	3%	-6%	0.95*	11%
O=C(O)c1ccc2c3n(nc2c1)-c1ccc(Cl)cc1CO3	nt	5µM*	nt	21%	3%	5%	21*	-4%
O=C(O)c1cc(C(=O)O)cc(-c2ccc(/C=c3/sc4nc5ccccc5n4c3=O)o2)c1	13µM*	1.8µM*	?	28µM*	-12%	88%	3.4*	-5%
COc1ccc(CCC(=O)N2CC(C)OC(C)C2)cc1 (centres undefined)	?	nt	-2%	3%	-17%	-1%	nt	nt
COc1ccc(/C=N/NC(=O)c2ccc(C)cc2)cc1CN1CCN(c2ccc(F)cc2)CC1	1%	4%	-7%	-4%	0%	-2%	nt	nt
COc1cccc(C2CC(c3cccs3)=NN2S(C)(=O)=O)c1 (centres undefined)	-5%	-4%	i	-3%	-8%	0%	nt	nt
Cc1ccc(NC(=O)C(C)OC(=O)CCC2CCCCC2)cc1 (centres undefined)	nt	23%	nt	8%	-2%	nt	nt	nt
O=C(O)CCCCCn1c(SCC(=O)c2ccc(O)c(O)c2)nc2ccsc2c1=O	10µM*	32µM*	-20%	?	-4%	2%	3*	-1%
CCN(CC)C(=O)c1sc2c(c1C)c(=O)n(-c1ccc(Cl)c(Cl)c1)c(=O)n2CC(=O)Nc1cccc(OC)c1	nt	nt	nt	nt	-13%	-9%	nt	nt
SMILES	JMJD2E inh	L3MBTL1 inh-1	RECQ1 inh	APEX1 inh	KAT2A inh	BLM helicase inh	L3MBTL1 inh-2	L3MBTL1 ctr
O=C(O)c1ccc2[nH]c3c(c2c1)CSCC3	-20%	32µM*	2%	7%	-6%	-2%	13*	2%
Cc1cc(C)cc(-n2ccn(CC(=O)NCCc3ccccc3)c(=O)c2=O)c1	nt	nt	nt	-4%	-3%	-4%	nt	nt
CCOc1ccc2oc(=O)cc(CN3CCN(c4ccc(Cl)cc4)CC3)c2c1	nt	nt	nt	nt	-2%	-2%	nt	nt
O=C(O)/C=C/c1nc(-c2ccccc2)n2ccccc12	1%	18µM*	2%	1%	1%	16%	?	-15%
CC(=O)C[C@H](O)[C@@H](NC(=O)OC(C)(C)C)C(C)C	nt	nt	-2%[11.5 µM]	39%[12.4 µM]	nt	2%[12.4 µM]	nt	nt
Cc1ccc2nc(-c3ccc(O)c(O)c3)cn2c1	nt	32µM*	nt	?	1%	-20%	5.3*	-1%
O=C(CSc1ccccc1)Nc1ccc2c(c1)C(=O)NC2=O	nt	nt	nt	8%	0%	-1%	nt	nt
CCCCC1(C)OC(=O)C(=Cc2ccc(-c3ccc(Cl)c(C(=O)O)c3)o2)C(=O)O1 (centres undefined)	?	7.9µM*	?	?	?	6%	13*	1%
